Values joined by “and” are separate entries in the source; they are usually repeats but may differ in a detail not shown here. Equal entries are not always repeated.
These molecules were tested against Apelin receptor (Homo sapiens) (UniProt P35414) (assay: APJ beta-arrestin recruitment blockade alongside CXCR6 – cell-based, DiscoveRx, panel, CHO-K1, counter-screen for CXCR6 antagonist project, SAR follow-up (AID 651598)). Details: CHO-K1 PathHunter beta-arrestin luminescence, antagonist mode; run 1, at 80 µM (top of the series).
Apelin receptor (Homo sapiens), sequence (P35414 whole entry, looked up): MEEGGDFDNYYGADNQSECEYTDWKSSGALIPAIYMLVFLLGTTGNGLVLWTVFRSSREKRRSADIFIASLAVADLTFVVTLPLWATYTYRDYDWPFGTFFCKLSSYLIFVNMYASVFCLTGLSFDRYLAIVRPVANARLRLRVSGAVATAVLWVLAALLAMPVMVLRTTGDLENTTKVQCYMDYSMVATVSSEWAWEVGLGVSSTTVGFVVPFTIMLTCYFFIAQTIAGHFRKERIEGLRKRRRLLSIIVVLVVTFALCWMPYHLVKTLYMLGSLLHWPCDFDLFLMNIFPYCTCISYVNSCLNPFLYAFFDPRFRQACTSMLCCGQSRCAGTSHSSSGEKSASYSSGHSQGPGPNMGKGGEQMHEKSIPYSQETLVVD

SMILES | inhibition
COc1cc(C(=O)NC2CC3CCC(C2)N3CC(=O)Nc2ccccc2)cc(OC)c1OC (stereo not drawn) | 15.6% and 6.78%
COc1cc(C(=O)NC2CCN(CC(=O)Nc3ccccc3)CC2)cc(OC)c1OC | -17.6%
COc1cc(C(=O)NC2CC3CCCC(C2)N3CC(=O)Nc2ccccc2)cc(OC)c1OC (stereo not drawn) | -17.1% and -7.52% and 20.1%
